Measured values as given in PubChem BioAssay.

Tests used:
[1] = NFkB reporter suppression in cystic fibrosis bronchial cells – cell-based, uHTS hits, panel, cytotoxicity readout, dose response (AID 624344); details: CF bronchial epithelial cells, PAF-induced NFkB reporter inhibition, with PAF, run 1; at 79 µM (top of the series) unless noted
[2] = as above; details: CF bronchial epithelial cells, PAF-induced NFkB reporter inhibition, with PAF, run 2; at 79 µM (top of the series) unless noted

SMILES | inhibition [1] | inhibition [2]
C[C@@H]1CN([C@H](C)CO)C(=O)c2cc(NC(=O)Nc3ccc(C(F)(F)F)cc3)ccc2O[C@H]1CN(C)S(=O)(=O)c1ccc(Cl)cc1 | 86.7% | 92.7%
COc1ccc2cc3c(N)nn(C(=O)c4ccc(F)cc4)c3nc2c1 | 90% | 96.1%
COc1ccc(/C=N/NC(=O)c2[nH]c3ccc(Br)cc3c2-c2ccccc2)cc1 | 88.4% | 71.3%
c1csc(Cc2nn3c(-c4ccncc4)nnc3s2)c1 | 115% | 102%
Nc1ncnc(Sc2ccc(Cl)cc2)c1[N+](=O)[O-] | 101% | 85.6%
Cc1nn(-c2ccccn2)c2c1-c1nc(N)ncc1CC2 | 98.6% | 102%
CC[C@@H](C(=O)[C@@H](C)[C@@H](O)[C@H](C)[C@@H]1O[C@@H]([C@@H](CC)C(=O)O)CC[C@@H]1C)[C@H]1O[C@]2(C=C[C@@H](O)[C@]3(CC[C@@](C)([C@H]4CC[C@](O)(CC)[C@H](C)O4)O3)O2)[C@H](C)C[C@@H]1C | 117% | 107%
CCN(CC)CCNC(=O)c1ccc(NC(=O)C2CCN(c3ncnc4sc(C)c(C)c34)CC2)cc1 | 112% | 103%
CCCc1cc(-c2[nH]ncc2-c2ccc3c(c2)OCCCO3)c(O)cc1O | 108% | 102%
CC1CCc2sc3ncnc(N4CCOCC4)c3c2C1 (stereo not given) | 112% | 101%
Cc1cc(C)c(C#N)c(SCC(=O)c2ccc(Cl)cc2Cl)n1 | 111% | 101%
CCOc1ccc(C(C(=O)NC2CCCC2)N(C(=O)c2snc(C(N)=O)c2N)c2cccc(O)c2)cc1 (stereo not given) | 105% | 96.6%
CC(=O)c1ccc(-c2cnc3c(NC=O)cc(-c4ccc(C(=O)NC5CC5)cc4)cn23)cc1 | 99.5% | 104%
O=C(Nc1ccc([N+](=O)[O-])cc1)Nc1ccc(Cl)cc1F | 109% | 101%
O=C1CC(=O)OC(c2ccc([N+](=O)[O-])cc2)O1 | 101% | 94.3%
Cc1cccc(C(=O)N[C@H](C(=O)Nc2nc3ccccc3[nH]2)C(C)C)c1 | 101% | 70.1%
CC(=O)Nc1ccc(NC(=O)COC(=O)c2c3c(nc4ccccc24)CCN(Cc2ccccc2)C3)cc1 | 92.5% | 89.8%
Cc1ccc(CSc2nccc(-c3c(C)nc4ccccn34)n2)cc1 | 101% | 102%
NC(=O)c1nsc(C(=O)N(c2ccccc2)C(C(=O)NCc2ccc(F)cc2)c2ccc(O)cc2)c1N (stereo not given) | 102% | 108%
ON=C1c2ccccc2-c2cc(Br)ccc21 | 117% | 106%
O=C(Nc1ccc(F)cc1)Nc1ccc(N2CCCC2)c(S(=O)(=O)Nc2ccccc2Cl)c1 | 111% | 89.3%
c1nc(NCc2ccc3c(c2)OCO3)c2cc(-c3ccoc3)ccc2n1 | 102% | 102%
Cc1cccc(N2CCN(C(=O)c3[nH]c(C(F)(F)F)nc3-c3ccccc3)CC2)c1C | 91.2% | 103%
Fc1ccccc1-c1csc(=Nc2cccnc2)n1CCCn1ccnc1 | 116% | 94.9%
COC(=O)c1ccc(-c2ccc(OC)c([C@H]3[C@H]4C=CC[C@@H](C)[C@@H]4C(=O)N3Cc3ccccc3)c2)cc1 | 111% | 80%
COc1cccc(-c2cnc3c(NC=O)cc(-c4ccc(OC)cc4OC)cn23)c1 | 98.2% | 86.1%
O=C(c1cc([N+](=O)[O-])ccc1N1CCOCC1)N1CCN(c2ccccc2)CC1 | 116% | 79.6%
O=C(c1nnsc1S(=O)(=O)c1ccc(Cl)cc1)N1CCOCC1 | 96% | 85.4%
C[C@H](O)[C@@H]1CN2CCc3c([nH]c4ccc(-c5ccc6c(c5)OCO6)cc34)[C@@H]2C[C@@H]1N(C)C(=O)Nc1ccc(F)cc1 | 99.8% | 107%
Cc1ccc(CNc2ncnc(N)c2[N+](=O)[O-])cc1 | 87.7% | 80.8%
